Measurements published in ChEMBL document CHEMBL3988442, “University of Dundee, Small-Polar-MMV Screening Library” (2021).
Hit rate of the full screen: of about 66,000 compounds, about 960 (1.5%) showed an effect of 50% or more. The sample holds strong results, similar compounds and a random draw of the others, so the mix is not that of the screen.

Test system: Trypanosoma brucei
Assay: Trypanosoma brucei 72 hour study
Format: functional, organism-based
Design: scale not given: in the data most compounds retested in dose-response had high values

| Compound | Percent Effect (30 µM, 30.03 µM) | Percent Effect (30.3 µM, […]) |
| --- | --- | --- |
| CN1CCCC[C@@H]2[C@H]1[C@@H](c1ccccc1)CCN2C(=O)c1ccncc1 |  | 2.626% |
| Cc1cc(C)cc(OCC(O)CN2CCN(c3nccs3)CC2)c1 (centres undefined) | -27.85% |  |
| Cc1nc(C)n(C2CCCN(C(=O)c3cscn3)C2)n1 (centres undefined) |  | -21.61% |
| COc1cc(C(=O)NCC2(N(C)C)CCN(C)CC2)c2ccccc2n1 |  | -18.58% |
| Cc1cc(C)c2cc(CNCc3ccco3)c3nn(C)c(=O)n3c2c1 |  | 8.532% |
| Cc1cc(=O)[nH]c(-n2nc(-c3ccccc3)cc2N)n1 | -3.849% |  |
| CN(C)C(=O)CN1C(=O)CCC12CCN(Cc1cccs1)CC2.O=C(O)C(F)(F)F |  | -53.05% |
| NC[C@H]1CC[C@H](C(NC(=O)CC2CCCC2)c2ccccn2)CC1 (some centres undefined) |  | -41.17% |
| CN(C)C(=O)[C@]12CCCN(CC3CC3)C[C@H]1CN(c1ccccn1)C2.O=C(O)C(F)(F)F.O=C(O)C(F)(F)F |  | 0.08001% |
| CC(C)(C)OC(=O)NCCc1csc(N2CCCC2)n1 | 63.65% |  |
| O=C(COc1ccccc1F)N1CCCCC1c1ccn2ccnc2n1 (centres undefined) |  | -11.94% |
| Cn1cc(N2CCC3(CCCN(Cc4ccc(F)cc4)C3)C2=O)cn1.O=C(O)C(F)(F)F (centres undefined) | 66.19% |  |
| CC1CCN(S(=O)(=O)c2cccnc2)c2ccccc2S1 (centres undefined) | 80.08% |  |
| CCN(Cc1ccncc1)c1cc(C2CCNCC2)nc(C)n1 | -25.3% |  |
| COc1ccc(CNc2ncc(-c3cc(C)no3)c(C(C)C)n2)cc1 |  | 46.49% |
| COCCCN(C)c1cc(C(F)(F)F)nc(-c2cccnc2)n1 | 14.1% |  |
| COCCNc1cc(C2CCCNC2)ccn1.Cl (centres undefined) |  | 9.179% |
| COc1ccc(C(C)NCCC(N)=O)cc1F (centres undefined) | -19.58% |  |
| CN1CCNC(Cc2ccc(-c3ccncc3)cc2)C1=O.Cl (centres undefined) |  | -41.95% |
| Cl.OC1(c2ccc(F)cc2)CCN(Cc2ccccc2N2CCCC2)CC1 |  | -34.29% |
| Cc1ccc2c(n1)N(Cc1cccnc1)CCN(C1CCOCC1)C2.O=C(O)C(F)(F)F.O=C(O)C(F)(F)F.O=C(O)C(F)(F)F | -18.41% |  |
| CN1C(=O)CC[C@@H]2[C@H]1CCN2S(=O)(=O)Cc1ccccc1 | -49.38% |  |
| CNc1ncc(-c2ccc(NC(=O)[C@@H]3CCCCN3)cc2)cn1 |  | 7.595% |
| Cc1nn(C)c(C)c1CCn1cncc1-c1ccc2c(c1)CC(C)N2C.Cl (centres undefined) |  | 26.67% |
| Fc1cccc(N2CCCC3(CN(Cc4ccncc4)CCO3)C2)c1.O=C(O)C(F)(F)F.O=C(O)C(F)(F)F.O=C(O)C(F)(F)F (centres undefined) | 7.874% |  |
| Cn1nc(C2CNCCO2)cc1CCOc1ccc(C(F)(F)F)cc1 (centres undefined) |  | 20.05% |
| COc1ccc(C(=O)NC[C@H]2COCc3nc4cc(C)ccc4n32)cc1 |  | 101.3% |
| CC1=Nc2c(c(=O)[nH]n2C2CCCC2)C(c2ccc(O)cc2)S1 (centres undefined) | -3.6% |  |
| CCN(CC1CCOC1)C(=O)c1ccc(N2CCOCC2)c(F)c1 (centres undefined) |  | -9.543% |
